The results in this text go back to ChEMBL document CHEMBL4513216, “Probing the Open Global Health Chemical Diversity Library for Multistage-Active Starting Points for Next-Generation Antimalarials” (ACS Infect Dis, 2020).

The campaign covered roughly 68,000 compounds. About 2,700 (4%) showed an effect of 50% or more. What follows is part of a selection rich in strong results, with near analogues and random picks from the rest.

This assay has as its system Plasmodium berghei. The assay can be described thus: Screen against P. berghei liver stage (PbLuc), transformed with Luciferase, at 2uM. The assay is classed as functional, HepG2. The conditions noted are these: tested at 2 uM.
For `CCc1nc(CNCC2(C(N)=O)CCOCC2)cs1`, the INHIBITION was 33.9%.
The value for `CCN1CCc2cc(-c3cncn3CC(=O)NC(C)(C)C)ccc21` was 25.72%; that for `CC(C)c1ncncc1C(=O)N1CCCN(Cc2ccccc2)CC1` was 56.02%; that for `COC(=O)CC1CSCCN1C(=O)CCc1c(C)nn(C)c1C` (configuration not stated) was 26.7%.
In the case of `CCc1ncncc1C(=O)N1CCCN(Cc2ccc(C)cc2)CC1`, the INHIBITION is -8.84%.
The same measure for `CCCNC(=O)c1cn(C(C)(C)C)c2ncccc12`: 12.87%.
The same measure for `Nc1nc(CCC(=O)N2C[C@H](c3ccccc3)[C@@H](N)C2)cs1`: -10.1%.
For the compound `COCc1cc(N(C)Cc2cnccn2)nc(C(C)(C)C)n1`, the INHIBITION is recorded as 10.03%.
On to `COc1ccccc1CN(Cc1cccnc1)Cc1c[nH]c(C)n1`, for which the INHIBITION is on record as 55.29%.
The value for `Cc1cc(C)c(C(=O)N2CCOC(CCN(C)C)C2)o1` (configuration not stated) was -36.52%.
The same measure for `CC(NC(=O)NCc1cccs1)c1ccc2c(c1)CCC(=O)N2` (configuration not stated): 16.84%; for `CC(C)OCCSc1nnnn1C1CCOCC1`: 17.37%; for `Fc1cnc(N2CC3(CCN(Cc4ccsc4)C3)C2)nc1`: 34.48%.
The value for `Cc1nn(C)c(C)c1C1CCCN1Cc1nc(C2CC2)no1` (configuration not stated) was -38.96%; that for `CCN(CC)S(=O)(=O)N1C[C@@H](O)[C@H](Oc2cccc(F)c2)C1` was 16.01%; that for `CC(C)CNc1cc(-c2c[nH]nc2C2CCN(C(=O)C3CC3)C2)ccn1` (configuration not stated) was 13.98%.
Turning to `Cc1cnccc1N1CCN(C(=O)C2CC3(CCNCC3)CN2)CC1` (configuration not stated), the INHIBITION is -28.32%.
The value for `Cc1nn(C)c(C)c1NC(=O)CN1CCc2c(nc(C(C)C)n2C)C1` was -31.89%; that for `CCN(CC)S(=O)(=O)N1C[C@H]2CC[C@@H](C1)N(Cc1cscn1)C2=O` was 31.51%; that for `CCS(=O)(=O)CCN1CCCC1c1noc(C2CC2)n1` (configuration not stated) was 51.21%.
Regarding `CC(C)CN1C[C@@H]2C(=O)NC3(CCN(C(=O)c4cccnc4)CC3)[C@@H]2C1`, the INHIBITION worked out at 14.47%.
The value for `COCCOCC(=O)NC1CCN(c2ccccn2)CC1` was -1.01%; that for `CC(c1cccc(O)c1)N(C)S(N)(=O)=O` (configuration not stated) was -21.47%; that for `O=S(=O)(NCc1ccc(S(=O)(=O)N2CCCC2)s1)c1ccc(Cl)c(Cl)c1` was -7.01%.
As for `Cc1ccc([C@]2(O)CC[C@H]3CN(Cc4cc(C)c(O)c(C)c4)C[C@H]32)nc1`, the INHIBITION is recorded as 13.65%.
As for `CS(=O)(=O)N1CC(c2ncn3ccccc23)C1`, the INHIBITION was determined as 51.36%.
Take `Cc1noc2ncc(C(=O)NCC3CCN(C(C)C)C3)cc12` (configuration not stated): the INHIBITION is given as -5.2%.
The same measure for `CN(Cc1ccco1)C(=O)NCc1nnc2n1CCC2`: -18.86%; for `CC1(CCNC(=O)NCc2ccsc2)OCCO1`: 57.23%.
The value for `CCCc1nn(C2CCN(C3CC3)C2=O)c(=O)o1` (configuration not stated) was -8.5%; that for `Cc1ccc(C(=O)N2CCC[C@@H]2Cn2nnc3c(O)nc(C)nc32)cc1` was -15.93%.
For `COC(=O)c1ccc(CNC(=O)Nc2ccc(=O)n(C)c2)cc1`, the INHIBITION was -18.09%.
`O=C(CCN1CCCC1c1cccs1)N1CCc2sccc2C1` (configuration not stated): the INHIBITION is listed as 7.54%.
Consider `Fc1ccc(N2CCCN(Cc3ccc(-c4cc[nH]n4)o3)CC2)cc1`, for which the INHIBITION is -62.99%.
As for `Cc1cc(NC(=O)C(C)N2CCN(c3nc(C)ns3)CC2)on1` (configuration not stated), the INHIBITION came out at 22.29%.
The same measure for `O=C(NCCOC1CCCC1)c1ccc(-c2ccco2)[nH]c1=O`: -40.62%; for `COc1cc(F)c(-n2cnc(CCNC(C)=O)c2)cc1F`: 60.13%; for `O=C(c1ccoc1)N(Cc1ccncc1)C1CC1`: -37.38%.
`CC(=O)N1CCc2c(nc(N(C)C)nc2N(C)CC2CCCO2)C1` (configuration not stated): the INHIBITION was found to be -34.04%.
The value for `Cc1ccc(C)c(OCC(=O)NC2CCN(c3ccccn3)CC2)c1` was 63.89%; that for `CC1Cc2cc(-c3cncn3CC(=O)NC(C)(C)C)ccc2N1C` (configuration not stated) was 37.4%; that for `CCOc1ccc(Oc2cc(CN)ccn2)cc1` was 16.95%.
The same measure for `CC(C)NC(=O)CN1CCC(c2cccc(F)c2)C1` (configuration not stated): 28.33%.
The value for `CN(C)CC(=O)N1CCOCC2(C1)CN(c1ccccc1)C(=O)CO2` (configuration not stated) was 17.78%; that for `Cc1ccc(CN2CCC3(CC(C(=O)NC4CCC4)=NO3)C2)o1` (configuration not stated) was -27.21%; that for `O=C(Nc1cccnc1)[C@H]1CN(C2CCCC2)C[C@H]2OCC[C@@H]12` was -42.87%.
With `Cc1cc(C[C@@H]2COC[C@H]2NCc2ccc(C)c(C)c2)on1`, the INHIBITION worked out at 53.24%.
The value for `COc1ccc(-c2nnsc2C(=O)N2CCSCC2)cc1` was -20.55%.
The same measure for `Cc1cc(CN(C)C(=O)C2CC(c3cccc(F)c3)=NO2)no1` (configuration not stated): -30.08%; for `CCc1nc(C2CCCN2C(=O)CCc2c(C)noc2Cl)no1` (configuration not stated): 51.94%; for `CS(=O)(=O)NCC(Cc1cccc(F)c1)N1CCNC1=O` (configuration not stated): 22.27%.
The value for `OC1(CNC2CCN(c3ccccn3)CC2)CCc2ccccc21` (configuration not stated) was 29.13%; that for `CC(=O)N(Cc1ncc(C)o1)C1CCN(Cc2cc(C)on2)C1` (configuration not stated) was 1.04%.
Turning to `CCc1nc(C2CCCN(C(=O)c3ccc(OC)cc3)C2)no1` (configuration not stated), the INHIBITION amounted to 48.43%.
The value for `NC(=O)CC1CCN(C(=O)c2csc(-c3ccccc3F)n2)CC1` was 51.96%.
The value for `CC(=O)c1ccc(-c2cnn(CC(=O)Nc3ccnn3C)c2)nc1` was 59.56%; that for `CCc1nc(C2CCCN2C(=O)CCc2nc(C(C)(C)C)no2)no1` (configuration not stated) was 44.43%; that for `CCSc1ncc(-c2nccn2CCN(C)C)cn1` was 59.03%.
The value for `Nc1nc2nc(C3CCCN(C(=O)c4cnccn4)C3)ccc2s1` (configuration not stated) was 46.98%; that for `COCc1cnc2n1CCN(C(=O)c1cnc3ccccc3c1)C2C` (configuration not stated) was -17.69%.
`O=C(O)C1(Oc2ccc3ccccc3c2)CCN(c2ccncc2)CC1`: the INHIBITION is recorded as 2.04%.
The same measure for `O=C(CSc1ccc(F)cc1F)NS(=O)(=O)c1ccc2c(c1)OCCO2`: 27.47%; for `CCCC(C)Sc1nnnn1C1CCOCC1` (configuration not stated): 61.27%; for `CC(C)(C)N1CCN(C(=O)Nc2cc(C(F)(F)F)c[nH]c2=O)CC1`: -32.3%.
`O=C(CCN1CCCC1=O)Nc1cnn(-c2ccccc2Cl)c1`: the INHIBITION is given as 25.35%.
The same measure for `CC(C(=O)NCc1ccnc(N2CCCC2)c1)n1cccn1` (configuration not stated): 17.12%; for `Cc1cn2c(n1)CCC(NC(=O)COCCOc1ccccc1)C2` (configuration not stated): 1.49%.
